From the supplement of paper PMC13380429
Values without a mark were called inactive.

System: Vero E6 infected with SARS-CoV-2
Experiment: inhibition of SARS-CoV-2 cytopathic effect; higher = more antiviral protection, active = above 15
Conditions: 48 h

| SMILES | inhibition of SARS-CoV-2 cytopathic effect (1 nM) | inhibition of SARS-CoV-2 cytopathic effect (8.33 nM) | inhibition of SARS-CoV-2 cytopathic effect (100 nM) | inhibition of SARS-CoV-2 cytopathic effect (833.33 nM) | inhibition of SARS-CoV-2 cytopathic effect (10000 nM) |
| --- | --- | --- | --- | --- | --- |
| Cc1ccc2nc(N)[nH]c(=O)c2c1Sc1ccncc1 [nolatrexed] | 0.89% | 3.11% | 1.17% | 2.04% | -2.82% |
| O=C1CN=C(c2cccc(Br)c2)c2oc3ccccc3c2N1 | -2.75% | -1.3% | -1.9% | 0.38% | 0.75% |
| CC1(C)N=C(N)N=C(N)N1OCCCOc1cc(Cl)c(Cl)cc1Cl | -1.05% | 0.38% | 0.21% | 0.74% | -2.49% |
| Cc1ccc(C(=O)Nc2ccc(CN3CCN(C)CC3)c(C(F)(F)F)c2)cc1C#Cc1cnc2[nH]ncc2c1 | 1.62% | 6.08% | 4.44% | -8.47% | -20.9% |
| O=C1CC[C@@]2(O)[C@H]3Cc4ccc(O)c5c4[C@@]2(CCN3CC2CC2)[C@H]1O5 | 4.81% | 3.83% | 1.26% | -1.24% | 0.01% |
| O=C(O)CCCN1CCC(O[C@@H](c2ccc(Cl)cc2)c2ccccn2)CC1 [bepotastine] | -0.92% | 2.31% | 0.31% | 2.01% | -0.07% |
| O=c1cc(N2CCNCC2)oc2c(-c3ccccc3)cccc12 | 0.61% | -3.07% | -0.37% | 0.12% | 1.5% |
| CN(C)c1nc(N(C)C)nc(N(C)C)n1 [altretamine] | 2.31% | -1.41% | 0.54% | -0.29% | 2.53% |
| Cc1cccc(-c2[nH]c(C(C)(C)C)nc2-c2ccc3nccnc3c2)n1 | 3.48% | -0.18% | 0.8% | 0.91% | 1.69% |
| Nc1nc(Nc2ccccc2)nc2c1ncn2[C@@H]1O[C@H](CO)[C@@H](O)[C@H]1O | 2.4% | 4.07% | 1.9% | 1.06% | -2.77% |
| COC(=O)CC[C@@H]1N=C(c2ccccn2)c2cc(Br)ccc2-n2c(C)cnc21 [remimazolam] | 0.83% | 1.12% | 2.32% | 0.51% | -1.57% |
| CN1CCN(c2nc3ccccc3nc2Cl)CC1 | -3.46% | -0.96% | -3.46% | 0.73% | 5.89% |
| Cc1cc(O)c(-c2ccc([C@@H](C)CN)cc2)c2c1[nH]c(=O)c1sccc12 | -2.25% | -1.13% | -0.22% | 3.77% | -23.9% |
| O=C(Nc1ccc(O)cc1)c1ccccc1O [N-salicoylaminophenol] | 1.23% | 2.05% | 1.76% | 2.47% | 4.87% |
| CCCCCCCC/C=C/CCCCCCCC(=O)OC[C@H]1O[C@@H](n2ccc(N)nc2=O)C(F)(F)[C@@H]1O [gemcitabine-elaidate] | -0.31% | -0.77% | -1.9% | 0.35% | 3% |
| CC[C@@H](C)c1ccc(NC(=O)Cn2cnc3c2c(=O)n(C)c(=O)n3C)cc1 (racemic) | -0.15% | 0.22% | -1.39% | -1.04% | 3.52% |
| COc1c(C)cnc(Cn2cnc3c(Cl)nc(N)nc32)c1C | -0.38% | 2.24% | 0.07% | 3.31% | 6.01% |
| COc1cc2ncnc(Nc3ccc(F)c(Cl)c3)c2cc1OCCCN1CCOCC1 [gefitinib] | -1.32% | -0.45% | -4.25% | -11.2% | -22.2% |
| C=CC(=O)Nc1cccc(C)c1Nc1ncc2cc(-c3c(Cl)c(OC)cc(OC)c3Cl)ccc2n1 | -1.66% | -0.88% | -0.76% | 0.98% | 3.67% |
| CC(C)(C)NCc1cc(Nc2ccnc3cc(Cl)ccc23)c2c(c1O)CCCC2 [naphthoquine-phosphate] | -1.58% | -2.22% | -0.22% | -0.36% | -5.14% |

| SMILES | inhibition of SARS-CoV-2 cytopathic effect (1 nM) | inhibition of SARS-CoV-2 cytopathic effect (8.33 nM) | inhibition of SARS-CoV-2 cytopathic effect (100 nM) | inhibition of SARS-CoV-2 cytopathic effect (833.33 nM) | inhibition of SARS-CoV-2 cytopathic effect (10000 nM) |
| --- | --- | --- | --- | --- | --- |
| O=C(NNC(=O)c1ccc(CNS(=O)(=O)c2ccc(F)c(Cl)c2)cc1)c1ccccc1 | -1.42% | -1.3% | 3.13% | 0.57% | -0.76% |
| COc1cc2nccc(Oc3ccc(NC(=O)Nc4ccc(F)cc4F)c(F)c3)c2cc1OC | -0.54% | 1.76% | 4.46% | 4.37% | 5.75% |
| C=C1/C(=C\C=C2/CCC[C@]3(C)[C@@H]([C@H](C)/C=C/[C@@H](O)C4CC4)CC[C@@H]23)C[C@@H](O)C[C@@H]1O [calcipotriol] | -0.16% | 1.94% | -0.66% | 0.91% | 3.83% |
| CC(=O)NCCCOc1ccc(C(=O)N2CCC(N3C(=O)CCc4ccccc43)CC2)cc1 | 2.92% | -2.2% | 0.95% | 1.64% | 3.15% |
| CCn1cc(C(=O)O)c(=O)c2cc(F)c(N3CCNC(C)C3)c(F)c21 (stereo not given) [lomefloxacin] | 0.57% | -0.12% | -1.13% | 0.73% | -1.41% |
| O=C(O)C1(C(=O)O)CCC1.[NH2-].[NH2-].[Pt+2] [carboplatin] | 2.35% | 3.65% | 4.49% | 9.87% | 4.39% |
| NC(=O)N1c2ccccc2CC(O)c2ccccc21 (stereo not given) [licarbazepine] | -1.75% | 1.29% | -0.88% | -6.25% | 0.95% |
| Cc1ccc(-c2ncn(-c3ccc(Nc4nccc(-c5cccc(N6CCOCC6)c5)n4)cc3)n2)cn1 | -4.9% | -4.6% | -3.08% | -5.23% | -2.89% |
| Cc1ccnc(NS(=O)(=O)c2ccc(N)cc2)n1 [sulfamerazine] | 2.3% | 2.7% | -1.58% | -0.16% | -0.59% |
| CO[C@H]1CC=C2CCN3CCC4=C(CC(=O)OC4)[C@]23C1 | 1.56% | -0.91% | 1.32% | 0.73% | 1.37% |
| COc1ccc(C(=O)/C(Cc2cc(OC)c(OC)c(OC)c2)=C(\C(=O)O)c2ccc3c(c2)OCO3)cc1 | -2.66% | -0.48% | -0.33% | 1.73% | 17.8% (active) |
| CC1(C)S[C@@H]2[C@H](NC(=O)[C@H](NC(=O)N3CCNC3=O)c3ccccc3)C(=O)N2[C@H]1C(=O)O [azlocillin] | -1.64% | -1.64% | 1.05% | -1.76% | -1.54% |
| COc1cc2c(CCNC(C)=O)c[nH]c2cc1Cl [6-chloromelatonin] | 0.92% | 0.78% | -1.78% | 4.57% | -13.2% |
| CC(C)[C@H](N)C(=O)OCC(CO)OCn1cnc2c(=O)nc(N)[nH]c21 (mixture of isomers) [valganciclovir] | 6.98% | 8.27% | 4.51% | 8.72% | 1.96% |
| Cc1c(F)cc(C(=O)NC2CC2)cc1-c1ccc(C(=O)NCC(C)(C)C)cn1 [losmapimod] | 1.3% | 0.27% | -1.7% | -4.24% | -5.03% |
| Cc1ncc(CO)c(C=O)c1O [pyridoxal] | 4.33% | 2.21% | 0.26% | -1.64% | 1.19% |
| CCCCc1cc2ccccc2c(OCCN(C)C)n1 [dimethisoquin] | 0.87% | 1.84% | -0.28% | 0.5% | -2.53% |
| N#Cc1ccnc(N2C(=O)CC[C@H]2C(=O)N(c2cncc(F)c2)[C@H](C(=O)NC2CC(F)(F)C2)c2ccccc2Cl)c1 [ivosidenib] | -0.33% | 3.62% | 0.3% | 0.14% | 3.82% |
| CC(C)(C)c1ccc(/C=C/C(=O)Nc2ccc3c(c2)OCCO3)cc1 | -2.25% | 0.94% | 1.24% | -0.32% | -0.3% |
| NC(=S)N/N=C/c1ncccc1N [triapine] | 2.87% | -0.48% | 4.4% | 3.25% | -6.06% |
